The structures appear in SMILES notation. Results filed as inconclusive are left out. The source made the active and inactive calls. Calls come from the whole dose curve; as a rule, active = well fitted cell-killing curve with a large enough effect in the repeat runs; inconclusive = weak or mixed curves, or effect the other way; inactive = no such curve, though single readings can be large or run the other way.
% is set by controls: 0 for no effect and ±100 for the full control effect.

The test in a line: qHTS assay to identify small molecule antagonists of the progesterone receptor (PR) signaling pathway - cell viability counter screen (AID 1346798). Note: nearly all actives have a fitted effect of over 50% in size. The settings on record: PR-UAS-bla HEK293T viability, CellTiter-Glo luminescence, 16 h; series mostly up to 92.4 µM. From the text:
National Center for Advancing Translational Sciences [NCATS]
NIH Chemical Genomics Center [NCGC]
U.S. Environmental Protection Agency [EPA]
National Institutes of Environmental Health Sciences [NIEHS]
National Toxicology Program [NTP]
U.S. Food and Drug Administration [FDA]
Progesterone receptor (PR), a nuclear hormone receptor, plays an important role in development, metabolic homeostasis and reproduction. It is activated by the steroid hormone progesterone. Endocrine disrupting chemicals (EDCs) and their interactions with steroid hormone receptors like PR causes disruption of normal endocrine function. To identify the compounds that inhibit PR signaling, a PR-UAS-bla GripTite cell line i.e. PR-UAS-bla HEK293T (Invitrogen, Carlsbad, CA, USA) containing a beta-lactamase reporter gene under the control of an UAS response element was used to screen Tox21 10K compound library. The cytotoxicity of the Tox21 compound library against the PR-bla cell line was tested in parallel by measuring the cell viability using CellTiter-Glo assay in the same wells.
Tox21 Assay Protocol Summary:
PR-UAS-bla HEK293T cells were dispensed at 3,000 cells/4 uL of assay medium containing 2% charcoal stripped FBS per well into black wall/clear-bottom 1536-well plates using a Multidrop Combi (ThermoFisher Scientific, Waltham, MA) dispenser. After the assay plates were incubated at a 37C and 5% CO2 for 4 hr, 23 nL of compounds dissolved in DMSO, positive controls or DMSO only was transferred to the assay plate by a Pintool station (Kalypsys, San Diego, CA), followed by addition of 1 uL of R5020 in assay medium using a Flying Reagent Dispenser (FRD, Aurora Discovery, San Diego, CA). The plates were incubated at 37C and 5% CO2 for 16 hr. Then 1 uL of LiveBLAzer B/G FRET substrate was added using a Flying Reagent Dispenser, the plates were incubated at room temperature for 2 hours, and fluorescence intensity was measured by an Envision plate reader (PerkinElmer, Shelton, CT). For cell viability readout that measures cytotoxicity, 4 uL/well of CellTiter-Glo reagent was added into the assay plates using a FRD. After 30 min incubation at room temperature, the luminescence intensity in the plates was measured using a ViewLux (PerkinElmer) plate reader.
Turning to `COC(=O)c1ccc(C(=O)O)cc1`, the compound was called inactive.
On the same count and under the same terms, to `CC(=O)OC/C=C(/C)CCC=C(C)C` belongs “inactive”; to `CCCCCCCCC1CO1` (stereo not given), “inactive”.
Still for that read-out and setting: to `C[C@@H]1CCC[C@H](C)N1CCCC(O)(c1ccccc1)c1ccccn1` (stereo not given in full) belongs “inactive”; to `CC/C=C\CCOC(=O)c1ccccc1`, “inactive”.
On the same count and under the same terms, under `CN1CCN(C(=O)C2CCCCC2)CC1` stands “inactive”; under `COC(C)(C)CC(C)=O`, “inactive”; under `CCCCCCCCCCCCCCBr`, “inactive”.
Turning to `COc1cnc(NS(=O)(=O)c2ccc(N)cc2)nc1`, the outcome was inactive.
Still for that read-out and setting: to `C/C(Cl)=C/CCl` belongs “inactive”; to `CN(C)CCc1c[nH]c2ccc(CS(=O)(=O)N3CCCC3)cc12`, “inactive”.
Same read-out and setting: to `CC(C)(C)c1ccc(C(=O)CCCCl)cc1` belongs “inactive”; to `C=CCN(CC=C)CC=C`, “inactive”.
For `CCOCCOCCOC(C)=O`, the call was inactive.
The same measure, in the same setting: under `C=COCCCCO` stands “inactive”.
For `CCCCCCCCCCCCCCCC(=O)OC`, the activity change, negative = cytotoxicity was 20% [at 18.9 µM] (inactive).
Consider `O=c1c(O)c(O)c1=O`, for which the compound was classed as inactive.
On to `Nc1ccc(C(=O)NCC(=O)O)cc1`, for which the call was inactive.
In the case of `CCCCCCCCCCCCCCCCN(C)C`, the activity change, negative = cytotoxicity is -0.0264% [at 8.39 µM] (inactive).
With `C/C(=N\O)c1ccc(OCC(=O)N2CCCCC2)cc1`, the call was inactive.
On the same count and under the same terms, under `O=C(O)/C=C(\CC(=O)O)C(=O)O` stands “inactive”; under `C=CC(=O)CC`, “inactive”; under `N#Cc1cc(NC(=O)C(=O)O)c(Cl)c(NC(=O)C(=O)O)c1`, “inactive”.
On the same count and under the same terms, under `CCC(C)c1nccnc1OC` (stereo not given) stands “inactive”; under `Cc1ccc(S(=O)(=O)NC(=O)NN2CC3CCCC3C2)cc1` (stereo not given), “inactive”.
Still for that read-out and setting: under `CCCCCC(=O)CC` stands “inactive”; under `CCCCCCCCCCCCCCCC/C=C/C1CC(=O)OC1=O` (stereo not given), “inactive”.
On to `COC(=O)c1cc(Cl)c(NC(C)=O)cc1OC`, for which the call was inactive.
The same measure, in the same setting: to `CC(=O)c1c(C)cc(C(C)(C)C)cc1C` belongs “inactive”; to `C=C(C)C(=O)OCCOC1CC2CC1C1C=CCC21` (stereo not given), “inactive”; to `Cc1cc(N)no1`, “inactive”.
The same measure, in the same setting: to `O=C1CC2(CCCC2)CC(=O)N1CCNCC1COc2ccccc2O1` (stereo not given) belongs “inactive”.
The same measure, in the same setting: to `C=CC(C)(CCC=C(C)C)OC(=O)C(C)C` (stereo not given) belongs “inactive”.
As to `c1coc(Cn2cccc2)c1`, the compound was classed as inactive.
`COCc1nnc(-c2ccc[n+]([O-])c2)n1-c1c(Cl)c(Cl)cc2[nH]c(=O)c(=O)[nH]c12`: the compound was classed as inactive.
As for `CCOC(=O)c1ccc(N(C)C)cc1`, the compound was called inactive.
`C[C@@H]1CC[C@@]2(OC1)O[C@H]1C[C@H]3[C@@H]4CC[C@H]5C[C@@H](O)CC[C@]5(C)[C@H]4CC(=O)[C@]3(C)[C@H]1[C@@H]2C`: the activity change, negative = cytotoxicity was 12.3% [at 8.39 µM] (inactive).
Turning to `N#CC1(N)CCCCC1`, the call was inactive.
Regarding `CCCCCCCCS(=O)(=O)O`, the compound was called inactive.
The same measure, in the same setting: under `CCCCCCCCCCCBr` stands “inactive”.
